Holding throughout (experiment): HT-SELEX; high values mean tight binding
What all share (settings): protein: recombinant; vector His6-GST; dsDNA, one strand shown

One experiment deals with T1, SALL4 ZFC4 WT (HT-SELEX) (Mus musculus, UniProt Q8BX22 870-940).
T1 sequence: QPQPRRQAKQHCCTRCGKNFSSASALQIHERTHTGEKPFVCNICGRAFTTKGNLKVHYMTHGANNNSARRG
A digest of the protocol:
(§1)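 Binding signal is expressed as fold change in each canonical k-mer's read fraction over the initial random library. To obtain it, 1 µg of purified recombinant mouse SALL4 zinc finger cluster 4 (residues 870–940) was incubated for 10 min at room temperature with library DNA (1.5 µg first cycle, 200 ng later cycles) in 100 µl of 10 mM Tris–HCl pH 7.5, 50 mM NaCl, poly(dI-dC) and DTT. Ni2+ bead-captured complexes went through washing, PCR amplification and reselection for up to 6 cycles, in triplicate, before MiSeq sequencing and scanning for 6-mers.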

Experiment [1] concerns the target T2, SALL4 ZFC4 R900W (HT-SELEX) (Mus musculus, UniProt Q8BX22 870-940, R900W).
T2 sequence: T1 sequence with R31W
A digest of the protocol:
as §1

Experiment [2] deals with T3, SALL4 ZFC4 G921D (HT-SELEX) (Mus musculus, UniProt Q8BX22 870-940, G921D).
T3 sequence: T1 sequence with G52D
A digest of the protocol: as §1

Changes are numbered by the printed parent chain.

As to CAAGTC, the binding signal in the experiment with SALL4 ZFC4 WT (HT-SELEX) was determined as 0.742 ± 0.0124 fold-change vs cycle 0; in experiment [1] it was 0.878 ± 0.025 fold-change vs cycle 0; in experiment [2], 0.942 ± 0.0196 fold-change vs cycle 0.
For the sequence CGTTCC, the binding signal with SALL4 ZFC4 WT (HT-SELEX) stood at 0.389 ± 0.0208 fold-change vs cycle 0; in experiment [1], 0.468 ± 0.0134 fold-change vs cycle 0; in experiment [2] it was 0.546 ± 0.0299 fold-change vs cycle 0.
The matching figures for ACGTCA: 0.686 ± 0.00954 fold-change vs cycle 0, 0.776 ± 0.0221 fold-change vs cycle 0 and 0.847 ± 0.0153 fold-change vs cycle 0.
The matching figures for AGAAGG: 0.864 ± 0.0399 fold-change vs cycle 0, 1.05 ± 0.055 fold-change vs cycle 0 and 0.997 ± 0.0501 fold-change vs cycle 0.
The matching figures for ATCTGG: 0.78 ± 0.0274 fold-change vs cycle 0, 0.839 ± 0.0522 fold-change vs cycle 0 and 0.901 ± 0.0524 fold-change vs cycle 0.
Regarding CCTGAA, the binding signal was determined as 0.792 ± 0.0306 fold-change vs cycle 0 with SALL4 ZFC4 WT (HT-SELEX), 0.933 ± 0.0447 fold-change vs cycle 0 in experiment [1] and 0.951 ± 0.0276 fold-change vs cycle 0 in experiment [2].
Consider GCTGAA, for which the binding signal amounted to 0.582 ± 0.0146 fold-change vs cycle 0 with SALL4 ZFC4 WT (HT-SELEX), 0.67 ± 0.0322 fold-change vs cycle 0 in experiment [1] and 0.774 ± 0.0356 fold-change vs cycle 0 in experiment [2].
The matching figures for GACCCA: 0.39 ± 0.0219 fold-change vs cycle 0, 0.467 ± 0.00775 fold-change vs cycle 0 and 0.59 ± 0.0677 fold-change vs cycle 0.
Regarding ACTAAA, the binding signal with SALL4 ZFC4 WT (HT-SELEX) is 1.81 ± 0.0352 fold-change vs cycle 0; in experiment [1], 1.9 ± 0.121 fold-change vs cycle 0; in experiment [2] it was 1.69 ± 0.128 fold-change vs cycle 0.
For the sequence CACTAA, the binding signal was 1.22 ± 0.0467 fold-change vs cycle 0 with SALL4 ZFC4 WT (HT-SELEX), 1.38 ± 0.0225 fold-change vs cycle 0 in experiment [1] and 1.29 ± 0.0518 fold-change vs cycle 0 in experiment [2].
On the same counts, the results for AAGAAA are 2.03 ± 0.13 fold-change vs cycle 0, 2.08 ± 0.193 fold-change vs cycle 0 and 1.78 ± 0.233 fold-change vs cycle 0.
On the same counts, the results for CCTAAA are 1.13 ± 0.0805 fold-change vs cycle 0, 1.27 ± 0.0327 fold-change vs cycle 0 and 1.18 ± 0.0527 fold-change vs cycle 0.
On the same counts, the results for AACTTG are 1.21 ± 0.0551 fold-change vs cycle 0, 1.34 ± 0.0813 fold-change vs cycle 0 and 1.29 ± 0.0625 fold-change vs cycle 0.
In the case of CAAGGG, the binding signal with SALL4 ZFC4 WT (HT-SELEX) turned out to be 0.487 ± 0.0326 fold-change vs cycle 0; in experiment [1], 0.5882 ± 0.00585 fold-change vs cycle 0; in experiment [2] it was 0.665 ± 0.033 fold-change vs cycle 0.
On the same counts, the results for CCTCTC are 0.497 ± 0.0203 fold-change vs cycle 0, 0.586 ± 0.028 fold-change vs cycle 0 and 0.687 ± 0.045 fold-change vs cycle 0.
On the same counts, the results for AAAACG are 0.821 ± 0.0591 fold-change vs cycle 0, 0.931 ± 0.0404 fold-change vs cycle 0 and 0.972 ± 0.016 fold-change vs cycle 0.
The matching figures for CTATCC: 0.843 ± 0.0485 fold-change vs cycle 0, 0.98 ± 0.0213 fold-change vs cycle 0 and 0.977 ± 0.0393 fold-change vs cycle 0.
In the case of CCTAAG, the binding signal with SALL4 ZFC4 WT (HT-SELEX) came to 0.941 ± 0.0158 fold-change vs cycle 0; in experiment [1], 1.05 ± 0.0579 fold-change vs cycle 0; in experiment [2] it was 1.05 ± 0.0419 fold-change vs cycle 0.
The matching figures for CCGTAA: 0.687 ± 0.0267 fold-change vs cycle 0, 0.78 ± 0.0395 fold-change vs cycle 0 and 0.825 ± 0.0254 fold-change vs cycle 0.
The matching figures for ATTGCA: 1.16 ± 0.0389 fold-change vs cycle 0, 1.12 ± 0.0435 fold-change vs cycle 0 and 1.18 ± 0.0324 fold-change vs cycle 0.
Take GAGTCC: the binding signal with SALL4 ZFC4 WT (HT-SELEX) is 0.481 ± 0.0188 fold-change vs cycle 0; in experiment [1] it was 0.549 ± 0.0274 fold-change vs cycle 0; in experiment [2], 0.669 ± 0.013 fold-change vs cycle 0.
ATACGG: the binding signal with SALL4 ZFC4 WT (HT-SELEX) was 0.67 ± 0.0205 fold-change vs cycle 0; in experiment [1], 0.767 ± 0.0197 fold-change vs cycle 0; in experiment [2] it was 0.808 ± 0.0319 fold-change vs cycle 0.
Regarding ACTGAA, the binding signal with SALL4 ZFC4 WT (HT-SELEX) worked out at 1.38 ± 0.0494 fold-change vs cycle 0; in experiment [1], 1.5 ± 0.11 fold-change vs cycle 0; in experiment [2] it was 1.39 ± 0.103 fold-change vs cycle 0.
On the same counts, the results for ATGATA are 2.72 ± 0.227 fold-change vs cycle 0, 2.14 ± 0.0867 fold-change vs cycle 0 and 1.86 ± 0.153 fold-change vs cycle 0.
Take TTGAAA: the binding signal in the experiment with SALL4 ZFC4 WT (HT-SELEX) amounted to 1.92 ± 0.106 fold-change vs cycle 0; in experiment [1] it was 1.88 ± 0.0943 fold-change vs cycle 0; in experiment [2] it was 1.7 ± 0.131 fold-change vs cycle 0.
Turning to GAGCTA, the binding signal was 0.677 ± 0.0225 fold-change vs cycle 0 with SALL4 ZFC4 WT (HT-SELEX), 0.747 ± 0.0353 fold-change vs cycle 0 in experiment [1] and 0.858 ± 0.0136 fold-change vs cycle 0 in experiment [2].
With CGATCA, the binding signal was determined as 0.683 ± 0.0475 fold-change vs cycle 0 in the experiment with SALL4 ZFC4 WT (HT-SELEX), 0.7718 ± 0.00739 fold-change vs cycle 0 in experiment [1] and 0.896 ± 0.0609 fold-change vs cycle 0 in experiment [2].
On the same counts, the results for AGAAAC are 1.21 ± 0.0656 fold-change vs cycle 0, 1.36 ± 0.0395 fold-change vs cycle 0 and 1.31 ± 0.0847 fold-change vs cycle 0.
On the same counts, the results for AGACGA are 0.675 ± 0.0154 fold-change vs cycle 0, 0.786 ± 0.0316 fold-change vs cycle 0 and 0.86 ± 0.0237 fold-change vs cycle 0.
As to ACTAAT, the results for the binding signal (in the experiment with SALL4 ZFC4 WT (HT-SELEX); in experiment [1]; in experiment [2]) were 2.16 ± 0.0523 fold-change vs cycle 0, 2.13 ± 0.102 fold-change vs cycle 0 and 1.86 ± 0.174 fold-change vs cycle 0, respectively.

Source of the values: article PMC9838217, “Structure of SALL4 zinc finger domain reveals link between AT-rich DNA binding and Okihiro syndrome”.
